Several values for one entry are separate records, joined by “and”; a condition that tells them apart may be missing. Equal values may be shown once. Screen size: about 16,000 compounds; about 4,000 (25%) were called active. Inconclusive results (about 26%) are left out. The call rests on the fitted dose curve; in most records, active means well fitted curve in the direction sought with a large enough effect; inconclusive means small, poorly fitted or top-dose-only effect, or effect the other way; inactive means no such curve, though single readings can be large or run the other way. The list is a sample of the results. Square brackets hold non-standard residues; d marks the D form. Peptide text beside a SMILES is read from it.
Biological target: Cytochrome P450 2C9 (Homo sapiens) (UniProt P11712)
Sequence (P11712 whole entry, looked up): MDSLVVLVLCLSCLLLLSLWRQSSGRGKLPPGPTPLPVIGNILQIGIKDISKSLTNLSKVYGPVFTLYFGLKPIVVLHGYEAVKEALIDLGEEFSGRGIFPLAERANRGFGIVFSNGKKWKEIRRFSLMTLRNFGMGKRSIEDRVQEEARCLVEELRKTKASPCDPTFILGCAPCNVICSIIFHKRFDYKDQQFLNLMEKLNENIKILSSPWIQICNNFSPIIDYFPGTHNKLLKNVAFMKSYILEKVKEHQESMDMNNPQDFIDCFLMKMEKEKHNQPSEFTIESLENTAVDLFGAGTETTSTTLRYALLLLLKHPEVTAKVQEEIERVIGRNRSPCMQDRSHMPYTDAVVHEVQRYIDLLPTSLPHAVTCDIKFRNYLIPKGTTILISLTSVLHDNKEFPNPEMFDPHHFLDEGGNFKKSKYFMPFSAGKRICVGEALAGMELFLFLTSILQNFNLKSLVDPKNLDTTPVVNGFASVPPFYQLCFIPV
Assay: Cytochrome panel assay with activity outcomes
Conditions: recombinant CYP, pro-luciferin dealkylation, luminescence, p450-cyp2c9; series mostly up to 57.1 µM; activity, negative = inhibition: at the top concentration
On the % scale 0 is the no-effect control and ±100 the full control effect.

| SMILES | activity, negative = inhibition | AC50 |
| --- | --- | --- |
| O=C(c1cc(C(F)(F)F)cc(C(F)(F)F)c1)N1CCC[C@@]2(CCN(c3ccncc3)C2)C1 |  | inactive |
| CC(C)=CCC/C(C)=C/CO/N=C1/C[C@@H](O)[C@@H](O)[C@@H]2[C@@H]3C(=O)N(C4CCCCC4)C(=O)[C@H]3CC[C@@H]12 | -8.91% [at 11.4 µM] (inactive) |  |
| CCCCn1c(SCC(=O)N2CCCC2)nc2c1c(=O)n(C)c(=O)n2C | -14.8% (inactive) |  |
| O=[N+]([O-])c1ccccc1N=Nc1c(O)[nH]c2ccc(S(=O)(=O)O)cc12 | -11% [at 11.4 µM] (inactive) |  |
| Cc1ccc(S(=O)(=O)N[C@H]2COC(=O)C/C=C\[C@@H](C)[C@H](NS(=O)(=O)c3ccc(C)cc3)COC(=O)[C@H](C)NC(=O)C/C=C\[C@H]2C)cc1 | 15.4% [at 11.4 µM] (inactive) |  |
| COc1ccc(-c2cnnn2-c2ccc(NC(=O)c3ccco3)cc2)cc1OC |  | 2.24 µM (active) |
| CN1CCC(=NNC(=O)CSCc2ccccc2)CC1 | -24.9% (inactive) |  |
| CCCC1(C)Nc2ccccc2-c2nc3ccccc3n21 (centres undefined) |  | 3.98 µM (active) |
| COCCn1c(=S)[nH]c2cc(C(=O)NC(C)C)ccc2c1=O | -4.45% (inactive) |  |
| O=S(=O)(c1ccc(F)cc1)N1CC2CCCN2c2ccc(C(F)(F)F)cc21 (centres undefined) |  | 10 µM (active) |
| CCNc1ncc2nc(-c3ccc(F)cc3)c(=O)n(C[C@H]3CCCO3)c2n1 | 18.5% (inactive) |  |
| CC(C)(C)c1c2c(c(C(C)(C)C)c3c1OCN(Cc1ccccc1)C3)OCN(Cc1ccccc1)C2 | -7.82% [at 11.4 µM] (inactive) |  |
| Nc1cc(N)nc(SCC(=O)c2ccccc2)n1 |  | inactive |
| O=C(O)[C@@H](O)Cc1ccccn1 | -2.15% [at 11.4 µM] (inactive) |  |
| CCn1c(O)c(/C=C2\C=Nc3ccccc32)sc1=Nc1ccc(C)cc1 |  | 2.24 µM (active) |
| CC(=O)c1ccc(N2CCC(c3cc(-c4ccc(Cl)cc4)n[nH]3)CC2)c([N+](=O)[O-])c1 |  | 3.98 µM (active) |
| O=[N+]([O-])/C=C/c1cn(Cc2ccccc2)c2ccccc12 |  | 11.2 µM (active) |
| Cc1ccc(S(=O)(=O)N[C@H]2COC(=O)CC=C[C@@H](C)[C@H]3C=C[C@H](O)[C@@H](COC(=O)CC=C[C@H]2C)O3)cc1 | -13.5% [at 11.4 µM] (inactive) and 14.3% [at 11.4 µM] (inactive) |  |
| CCN1C(=O)C=CC1=O | -9.22% (inactive) |  |
| COc1ccc(Oc2ncc3nc(-c4cccs4)c(=O)n(Cc4cccc(OC)c4)c3n2)cc1 |  | 1 µM (active) |
| COc1ccc(Cc2nnc(NC(=O)c3ccco3)s2)cc1 |  | 2.82 µM (active) |
| CCOC(=O)C1CCCN(C(=O)C2CCN(S(=O)(=O)N3CCC4(CC3)OCCO4)CC2)C1 (centres undefined) | -23.8% (inactive) |  |
| O=C(c1cccc(F)c1)N1CCC2(CC1)CCN(c1cccc(-c3ccccc3)c1)CC2 | -3.94% (inactive) |  |
| CC(C)C(=O)N1CCN(c2ccccc2NC(=O)c2cccc(Cl)c2)CC1 |  | 14.1 µM (active) |
| CC(=O)NC(Cc1ccc(F)cc1)C(=O)O (centres undefined) | 7.48% (inactive) |  |

| SMILES | activity, negative = inhibition | AC50 |
| --- | --- | --- |
| COc1ccc(-c2csc(N3C(=N)SCC3=O)n2)cc1 |  | 3.55 µM (active) |
| CCOc1ccc(C(=O)NC(=S)N(Cc2ccccc2)Cc2ccccc2)cc1 |  | 10 µM (active) |
| CN(C)C(=O)CCc1nc(-c2ccc(C(C)(C)C)cc2)no1 | -13.8% (inactive) |  |
| Nc1ccc(S(=O)(=O)NCc2nccs2)cc1 | -21.4% [at 11.4 µM] (inactive) |  |
| CO[C@H]1COC(=O)C/C=C\[C@@H](C)COC(=O)[C@@H](C)NC(=O)C/C=C\[C@@H]1C | -12.1% [at 11.4 µM] (inactive) |  |
| CCOc1ccc2nc(C)cc(Nc3ccc4c(c3)OCCO4)c2c1 | 13.7% (inactive) |  |
| CC(C)NC(=O)N1CC[C@@]2(CCCN(C(=O)c3cccn3C)C2)C1 | 8.02% (inactive) |  |
| COC(=O)Cc1cc(=O)n2[nH]c(C)c(-c3ccccc3)c2n1 | 3.63% (inactive) |  |
| O=C(NCC1CCCO1)C(c1cccnc1)N(C(=O)Cc1cccs1)c1cccnc1 (centres undefined) | 1.15% (inactive) |  |
| C[C@@H](C(=O)O)c1ccc(-c2ccccc2)c(F)c1 |  | 10 µM (active) |
| Cc1cccc2c1OCC/C2=N\NC(=O)COc1ccccc1 |  | 15.8 µM (active) |
| Cc1cc(C(C)(C)C)cc(C)c1CC1=NCCN1 | 2.51% [at 25.6 µM] (inactive) |  |
| O=C(c1ccncc1)N1CCC2(CC1)CCN(c1ncccn1)CC2 |  | 15.8 µM (active) |
| Cc1c(NC(=O)C(C)N2C(=O)c3ccccc3C2=O)c(=O)n(-c2ccccc2)n1C (centres undefined) | 0.282% (inactive) |  |
| CCC(=O)Nc1ccc(NC(=O)CSc2nnnn2-c2cccnc2)cc1C | -19.7% (inactive) |  |
| Cn1c(=O)c(-c2ccc(F)cc2)nc2cnc(Oc3ccccc3)nc21 | 13.7% (inactive) |  |
| CC(=O)N1CCC2(CCCN(c3ccccn3)C2)CC1 | 1.68% (inactive) |  |
| COc1ccc(S(=O)(=O)N2CC3C4C=CC(C4)C3C2)cc1 (centres undefined) |  | 14.1 µM (active) |
| Cc1cnc(CNc2cc(-c3cccc(C#N)c3)ncn2)cn1 | 19.4% [at 2.29 µM] (inactive) |  |
| COc1cccc(C(=O)N(Cc2ccccc2)Cc2cc3cc4c(cc3[nH]c2=O)OCCO4)c1 |  | 10 µM (active) |
| COc1ccc(Oc2ncc3nc(CCc4ccccc4)c(=O)n(CCC#N)c3n2)cc1 |  | 10 µM (active) |
| CSCC[C@H](C=O)NC(=O)[C@H](CC(C)C)NC(=O)[C@H](CC(C)C)NC(C)=O (Ac-Leu-Leu-[dM]-aldehyde) | 11.9% (inactive) |  |
| CO[C@@H]1COC(=O)[C@H](COCc2ccccc2)NC(=O)C/C=C\[C@@H](C)[C@H](OC)COC(=O)[C@@H](C)NC(=O)C/C=C\[C@H]1C | -22.8% [at 11.4 µM] (inactive) |  |
| N#Cc1cccc(-c2ccc3ncnc(N4CCNCC4)c3c2)c1 | 20.7% [at 2.29 µM] (inactive) |  |
| N#C/C(=C\Nc1ccccn1)C(=O)C1CC1 | 2.34% [at 11.4 µM] (inactive) |  |

| SMILES | activity, negative = inhibition | AC50 |
| --- | --- | --- |
| CCC(=O)c1ccc(OCC(O)CN2CCCCC2)cc1 (centres undefined) | 0.273% (inactive) |  |
| CSc1nc(Sc2cccc(Cl)c2)c2ccccc2n1 |  | 0.251 µM (active) |
| COc1ccc(CCNC(=O)c2nnn(CC(=O)Nc3ccccc3C)c2N)cc1OC |  | 15.8 µM (active) |
| COc1ccc(Cc2n[nH]c(=O)c3ccccc23)cc1OC |  | 25.1 µM (active) |
| Cc1ccc(NC(=O)CCC(=O)NNC(=O)c2cccs2)c(C)c1 | -27.1% (inactive) |  |
| CN(C)CCNc1oc(COc2ccc(Cl)cc2Cl)nc1C#N | 22.6% (inactive) |  |
| C[C@H]1COC(=O)[C@H](Cc2ccccc2)NC(=O)[C@@H](C)COC(=O)[C@H](Cc2ccccc2)NC1=O | -8.11% [at 11.4 µM] (inactive) |  |
| Cc1cc2nc3c(=O)[nH]c(=O)nc-3n(CC(O)C(O)C(O)CO)c2cc1C (centres undefined) |  | inactive |
| Cc1cc(C(F)F)n2nc(C(=O)Nc3cccnc3Cl)nc2n1 | -21.3% (inactive) |  |
| Cn1c(-c2ccccc2)cnc1N | 5.03% (inactive) |  |
| Cc1ccccc1C(=O)N/N=C/c1ccncc1 |  | 12.6 µM (active) |
| Clc1ccccc1NN(Cc1ccncc1)c1ccccc1Cl |  | 1.58 µM (active) |
| CC(=O)NCCNc1nc(-c2ccc(C(=O)N(C)C)cc2)nc2ccccc12 | 6.97% [at 2.29 µM] (inactive) |  |
| Cc1ccc(-n2nnnc2-c2cnc3ccc(Cl)cc3c2-c2ccccc2)cc1 |  | 8.91 µM (active) |
| CCOc1nc(N=C(N)N)nc2c(C)cccc12 | -3.81% (inactive) |  |
| CCOC(=O)C1CCCN(C(=O)c2sc3nc(-c4ccc(OC)cc4)cn3c2C)C1 (centres undefined) |  | 4.47 µM (active) |
| COc1ccccc1N1CCN(c2nc(-c3ccccc3)cc(C(F)(F)F)n2)CC1 |  | 5.62 µM (active) |
| CC(C)CO/N=C1/C[C@@H](O)[C@@H](O)[C@@H]2[C@@H]3C(=O)N(Cc4ccc5c(c4)OCO5)C(=O)[C@H]3CC[C@H]12 | -12.4% [at 11.4 µM] (inactive) |  |
| CN(Cc1ccco1)c1ccnc(-c2cccnc2)n1 | 16.4% [at 2.29 µM] (inactive) |  |
| O=C(O)c1ccc(Nc2ccnc3cc(Cl)ccc23)cc1O | -1.26% [at 11.4 µM] (inactive) |  |
| CC(=O)NCCNc1ncncc1-c1ccccc1C(F)(F)F | -11.4% [at 2.29 µM] (inactive) |  |
| N=C(N)S[C@H]1c2ccccc2-c2cc([N+](=O)[O-])ccc21 | -26% [at 11.4 µM] (inactive) |  |
| CCCN=Cc1c(CCC)[nH]n(-c2nc3ccccc3s2)c1=O |  | 10 µM (active) |
| CN(CCCNC(=O)C1CCC(=O)N1Cc1ccccc1Cl)c1ccccc1 (centres undefined) | -22.6% (inactive) |  |
| CSCC[C@@H]1NC(=O)C/C=C\[C@@H](C)COC(=O)[C@H](C)COC1=O | -7.38% [at 11.4 µM] (inactive) |  |

| SMILES | activity, negative = inhibition | AC50 |
| --- | --- | --- |
| CCN(CC)CCNc1ccc(CO)c2sc3ccccc3c(=O)c12 | 9.87% [at 25.6 µM] (inactive) |  |
| Cc1noc(C)c1-c1ccc2ncnc(NCc3cccnc3)c2c1 | -6.6% [at 2.29 µM] (inactive) |  |
| O=C(Nc1nnc(C2CC2)s1)C1Cc2ccccc2CN1S(=O)(=O)c1ccccc1F (centres undefined) |  | 3.16 µM (active) |
| Cc1ccc(C(=O)Nc2cc3c(oc2=O)CCCC3=O)cc1 | -13.2% (inactive) |  |
| CO[C@H]1COC(=O)C/C=C\[C@H](C)[C@@H](NS(=O)(=O)c2ccc(C)cc2)COC(=O)C/C=C\[C@@H]1C | -17.2% [at 11.4 µM] (inactive) and -4.44% [at 11.4 µM] (inactive) |  |
| O=C(CNC1CCCCCC1)Nc1ccccc1N1CCCCC1 |  | 28.2 µM (active) |
| COc1ccc(OC)c(C2C(C(=O)Nc3nc4ccccc4s3)=C(C)NC3=C2C(=O)CCC3)c1 (centres undefined) |  | 0.631 µM (active) |
| O=C(c1cc(C(F)(F)F)cc(C(F)(F)F)c1)N1CCC2(CC1)CN(c1ccncc1)C2 |  | 3.98 µM (active) |
| c1ccc(CN2c3ccccc3-c3nc4ccccc4n3C2c2ccccn2)cc1 (centres undefined) |  | 7.94 µM (active) |
| O[C@@H](c1cc([C@@]23C[C@H]4CC[C@@H]2C[C@H](C4)C3)nc2c(Cl)cc(Cl)cc12)[C@@H]1CCCCN1 | -4.65% [at 11.4 µM] (inactive) |  |
| COc1ccc(-n2c(=O)c(CCc3ccccc3)nc3cnc(N4CCN(C)CC4)nc32)cc1 | -23.4% (inactive) |  |
| CC(C)CO/N=C1/[C@H]2O[C@@H]2[C@@H](O)[C@H]2[C@H]1CCn1c(=O)n(C)c(=O)n12 | -1.24% [at 11.4 µM] (inactive) |  |
| COc1ccc(OCc2nnc(SCC(=O)O)n2N)cc1 | -18.9% (inactive) |  |
| CC(/C=N\NC(=O)Cn1c(C)nc2ccccc21)=C\c1ccccc1 |  | 2.82 µM (active) |
| O=C(CSc1ncccn1)Nc1ccc(S(=O)(=O)N2CCCCC2)cc1 |  | 7.94 µM (active) |
| CN(CCO)c1cc(Sc2nc3ccccc3s2)c2nonc2c1[N+](=O)[O-] |  | 3.55 µM (active) |
| O=c1c(-c2cccc(Cl)c2)nc2cncnc2n1Cc1ccccc1Cl |  | 3.98 µM (active) |
| O=C(O)CC1(C(=O)O)CCCCC1 | -2.68% [at 11.4 µM] (inactive) |  |
| COc1ccc(Nc2ncc3c(n2)CC(c2ccc(C)cc2)CC3=O)cc1 (centres undefined) |  | 5.01 µM (active) |
| NC(=NC1C2CC3CC(C2)CC1C3)Nc1ccc(I)cc1 (centres undefined) | 15.5% (inactive) |  |
| COc1ccc(C(C)(C)C)cc1NC(=O)c1cncc(Br)c1 |  | 20 µM (active) |
| Cc1cc(C)c(NC(=O)C2CCCN2C)c(C)c1 (centres undefined) | 1.9% (inactive) |  |
| O=C(/C=C\c1ccccc1)c1ccccc1O | -9.15% [at 11.4 µM] (inactive) |  |
| COC(=O)c1ccc(NC(=O)Cn2nc(-c3ccncc3)nc2SCC(=O)Nc2nccs2)cc1 |  | 0.224 µM (active) |

Reference: PubChem BioAssay AID1851 (National Center for Advancing Translational Sciences (NCATS), 2009)
